Assay results taken from PubChem BioAssay (NCATS).
Records with an inconclusive call do not appear. Entries that show only a call come without a potency. A number with no mark means an inactive call. Activity calls are given as the source filed them. Calls follow the shape of the dose curve; as a rule, active = well fitted cell-killing curve with a large enough effect; inconclusive = small, poorly fitted or top-dose-only effect, or effect the other way; inactive = flat fitted curve, though single readings scatter.

Test system: Tov112D
Assay: Primary qHTS to identify gynecologic anti-cancer compounds using libraries of approved drugs and bioactive compounds (AID 1345084); also: nearly all actives have a fitted effect of over 55% in size
Conditions: Gynecologic cancer cell panel viability, ATPlite luminescence, 48 h; series mostly up to 57.5 µM
How it was run: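 Cells, 1,000 per well, were allowed to settle for 16 h at 37 C before compound addition. Five concentrations were tested for 48 h, and viability was read by ATPlite luminescence after 15 min at room temperature.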

| SMILES | Potency | activity change, negative = cytotoxicity |
| --- | --- | --- |
| COc1cc(CO)ccc1O[C@@H]1O[C@H](CO)[C@@H](O)[C@H](O)[C@H]1O | inactive |  |
| COC(=O)c1c(CC=C(C)C)c(OC2OC(CO)C(O)C(O)C2O)c2ccccc2c1OC1OC(CO)C(O)C(O)C1O (stereo not drawn) | inactive |  |
| COc1ccc(C2(O)c3c(ccc4c3OC(C)(CCC=C(C)C)C=C4)NC(=O)C2OC)cc1 (stereo not drawn) | inactive |  |
| Cc1ccc(C)c(NC(=O)CNS(=O)(=O)c2ccc3[nH]c(=O)oc3c2)c1 | inactive |  |
| CO[C@H]1c2cc(C(C)C)c(O)c(O)c2[C@@]23CCCC(C)(C)C2[C@@H]1OC3=O (stereo partly drawn) | inactive |  |
| COc1cc(C(C)=O)ccc1O[C@@H]1O[C@H](CO[C@@H]2OC[C@@H](O)[C@H](O)[C@H]2O)[C@@H](O)[C@H](O)[C@H]1O | inactive |  |
| CN[C@H](CNC(=O)N1CCC[C@@H]([C@@H](OCCNC(=O)OC)c2cccc(Cl)c2)C1)C[C@H]1CCCOC1 | inactive |  |
| O=C(O)CCc1cc2ccoc2cc1O[C@@H]1O[C@H](CO)[C@@H](O)[C@H](O)[C@H]1O | inactive |  |
| CC(C)[C@@H](C(=O)O)N1Cc2c(cc(O)c3c2O[C@]2(C3)[C@H](C)CCC3C(C)(C)[C@H](O)[C@H](O)C[C@@]32C)C1=O (stereo partly drawn) | inactive |  |
| CCOC(=O)CSc1nc2c(sc3ccccc32)c(=O)n1CCCN1CCCC1 | inactive |  |
| CC1CCC2(C(=O)O)CCC3(C)C(=CCC4C5(C)CCC(O)C(C)(C(=O)O)C5CCC43C)C2C1(C)O (stereo not drawn) | inactive |  |
| Cc1ccccc1N1CCN(S(=O)(=O)C[C@]23CC[C@H](C[C@@H]2NC(=O)[C@@H](N)CCS(C)(=O)=O)C3(C)C)CC1 | inactive |  |
| C/C=C(\C)C(=O)OCC1OC(OCC2OC(OC3(CO)OC(CO)C(O)C3O)C(O)C(O)C2O)C(O)C(O)C1O (stereo not drawn) | inactive |  |
| COc1ccc(/C=C/C(=O)O[C@@H]2[C@@H](OC(C)=O)[C@@H](OC(C)=O)[C@H](O[C@H]3[C@@H]4C=CO[C@@H](O[C@@H]5O[C@H](CO)[C@@H](O)[C@H](O)[C@H]5O)[C@@H]4[C@@]4(CO)O[C@@H]34)O[C@H]2C)cc1 | inactive |  |
| CC1=C2C[C@@]3(C)[C@@H](CCC[C@@H]3C)C[C@@]2(O)OC1=O | inactive |  |
| COC(=O)/C=C/c1ccc(O[C@@H]2O[C@H](CO)[C@@H](O)[C@H](O)[C@H]2O)cc1 | inactive |  |
| FC(F)(F)Oc1ccc(-c2ccc3nnc(C(F)(F)F)n3c2)cc1 | inactive |  |
| C=C(C(=O)O)C1CC(OC(=O)CC(C)CC)C2(C)CCCC(=C)C2C1 (stereo not drawn) | inactive |  |
| CC(C)(O)C1CC=C(C(=O)OC[C@H]2O[C@@H](OC(=O)C3=CCC(C(C)(C)O)CC3)[C@H](O)[C@@H](O)[C@@H]2O)CC1 (stereo partly drawn) | inactive |  |
| C[C@@H]1O[C@@H](O[C@@H]2[C@@H](O)[C@H](O[C@@H]3[C@@H](O)[C@@H](O)[C@H](O[C@H]4[C@H](OC(=O)[C@]56CCC(C)(C)C[C@H]5C5=CCC7[C@@]8(C)C[C@H](O)[C@H](O[C@@H]9O[C@H](C(=O)O)[C@@H](O)[C@H](O)[C@H]9O)[C@@](C)(CO)C8[C@H](O)C[C@@]7(C)[C@]5(C)C[C@H]6O)O[C@@H](CO)[C@@H]4O)O[C@H]3C)OC[C@H]2O)[C@H](O)[C@H](O)[C@H]1O (stereo partly drawn) |  | 5.57% [at 6.55 µM] |
| O=C(O)c1cccc(C(=O)CCC2OC(n3cnc4c(=O)[nH]cnc43)C(O)C2O)c1 (stereo not drawn) | inactive |  |
| CC1(CO)CCCC2(C)C1C(OC(=O)c1ccccc1)CC1C(=O)OCC12O (stereo not drawn) | inactive |  |
| CC1C2=CC(=O)OC2(O)CC2C1C(O)CC1C(C)(CO)CCCC21C (stereo not drawn) | inactive |  |
| COc1cc2c(cc1OC)N1C(=O)C[C@@]34C=CC[N@+]5([O-])CC[C@H]2[C@H](CC3)[C@@]145 | inactive |  |
| CCCN1CCC[C@@H](c2cccc(S(C)(=O)=O)c2)C1 | inactive |  |
| CC1CCC2(C(=O)OC3OC(CO)C(O)C(O)C3O)CCC3(C)C(=CCC4C5(C)CCC(O)C(C)(CO)C5CCC43C)C2C1(C)O (stereo not drawn) | inactive |  |
| COc1ccc(Oc2c(Cl)cnn(C3c4ccccc4-c4ccccc43)c2=O)cc1 | inactive |  |
| Cc1nnc(-c2sc(NC(=O)[C@H](C(C)C)n3c(=O)[nH]c4ccccc4c3=O)nc2C)o1 | inactive |  |
